# According to PubChem BioAssay (NCATS):
# Records with an inconclusive call do not appear. A call without a number means that no potency is given here. Calls of active or inactive are those of the source. Calls follow the shape of the dose curve; as a rule, active = well fitted inhibition curve with a large enough effect; inconclusive = small, poorly fitted or top-dose-only effect; inactive = no such curve, though single readings can be large or run the other way.
# Experiment: P-glycoprotein substrates identified in KB-3-1 adenocarcinoma cell line, qHTS therapeutic library screen (AID 1346986); also: nearly all actives have a fitted effect of over 60% in size
# Details: KB-3-1 parental cells viability, CellTiter-Glo, 72 h; series mostly up to 44.5 µM
# Method in brief: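 KB-3-1 parental cells and P-gp-overexpressing KB-8-5-11 (colchicine omitted during assay) plated at 500 cells/well, dosed in dose-response, incubated 72 h at 37 degree C. CellTiter-Glo luminescence read; KB-8-5-11 also tested with tariquidar.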
SMILES,Potency,outcome
Cc1ccc(-c2c(-c3nn(C)c4ncnc(N5CCC(N6CCCCC6)C5)c34)cnn2C)cc1 (configuration not stated),inactive,
Cc1cc(CNC(=O)c2cc(C(=O)NCc3ccc(F)c(C)c3)ncn2)ccc1F,inactive,
C=C1C(O)CC2C(C(=O)O)=COC(O[C@@H]3O[C@H](COC(=O)c4ccc(O)cc4)[C@@H](O)[C@H](O)[C@H]3O)C12 (some centres not stated),inactive,
C[C@@H](c1ccccc1)N(C(N)=NC#N)c1cccc2ncccc12,inactive,
CC1(C)CC[C@]2(C(=O)O[C@@H]3O[C@H](CO)[C@@H](O)[C@H](O)[C@H]3O)CC[C@]3(C)C(=CCC4[C@@]5(C)CC[C@H](O[C@@H]6O[C@H](C(=O)O)[C@@H](O[C@@H]7O[C@H](CO)[C@@H](O)[C@H](O)[C@H]7O)[C@H](O)[C@H]6O)C(C)(C)C5CC[C@]43C)C2C1 (some centres not stated),,inactive [at 9.29 µM]
CC(=O)O[C@H]1C[C@@H](O)C(C)(C)C2C[C@@H](OC(C)=O)[C@]3(C)C(CC[C@@]4(C)[C@H](c5ccoc5)OC(=O)[C@H]5O[C@]543)[C@]21C (some centres not stated),inactive,
C[C@@H]1O[C@@H](O[C@H]2[C@H](O[C@H]3[C@H](O[C@H]4CC[C@@]5(C)C(CC[C@]6(C)C5CC=C5[C@@H]7CC(C)(C)C[C@@H](O)[C@]7(C)CC[C@]56C)C4(C)C)O[C@H](C(=O)O)[C@@H](O)[C@@H]3O)O[C@H](C(=O)O)[C@H](O)[C@@H]2O)[C@H](O)[C@H](O)[C@H]1O (some centres not stated),,inactive [at 9.29 µM]
CC(=O)OCC1OC(O[C@H]2CC[C@@]3(C)C(CC[C@]4(C)C3CC=C3[C@@H]5CC(C)(C)CC[C@]5(C(=O)O)CC[C@]34C)[C@]2(C)CO)C(O)C(O)C1OC1OC(C)C(O)C(OC2OCC(O)C(O)C2O)C1O (some centres not stated),,inactive [at 9.29 µM]
CC(C)=C1CC2C(CCC2(C)O)C(C)(O)CC1=O (configuration not stated),inactive,
CC(=O)O[C@H]1[C@H](O[C@H]2CC[C@]34C[C@]35CC[C@]3(C)[C@@H]([C@@]6(C)CC[C@@H](C(C)(C)O)O6)[C@@H](O)C[C@@]3(C)[C@@H]5C[C@H](O[C@@H]3O[C@H](CO)[C@@H](O)[C@H](O)[C@H]3O)[C@H]4C2(C)C)OC[C@@H](OC(C)=O)[C@@H]1O,inactive,
COC1OC(=O)C2=C1C1(C)CCCC(C)(C)C1CC2O (configuration not stated),inactive,
CC1(C)CC[C@]2(C(=O)O[C@@H]3O[C@H](CO)[C@@H](O)[C@H](O)[C@H]3O)CC[C@]3(C)C(=CCC4[C@@]5(C)CC[C@H](OC6OC(C(=O)O)C(OC7OC(CO)C(O)C(O)C7O)C(O)C6O)C(C)(C)C5CC[C@]43C)C2C1 (some centres not stated),,inactive [at 9.29 µM]
CN(C)CC(c1ccc(O)cc1)C1(O)CCCCC1 (configuration not stated),inactive,
CC(C)=CCc1cc(O[C@@H]2O[C@H](CO[C@@H]3OC[C@](O)(CO)[C@H]3O)[C@@H](O)[C@H](O)[C@H]2O)ccc1O,inactive,
O=C(O[C@H]1[C@H](Oc2ccc(O)cc2CO)O[C@H](CO)[C@@H](O)[C@@H]1O)c1ccccc1,inactive,
C=C(C)C(O)COc1ccc(CC(=O)O)cc1 (configuration not stated),inactive,
C[C@]1(OC(=O)/C=C\c2ccc(O)cc2)C[C@@H](O)[C@]2(O)C=CO[C@@H](O[C@@H]3O[C@H](CO)[C@@H](O)[C@H](O)[C@H]3O)C12 (some centres not stated),inactive,
CC1(CO)CCCC2(C)C3COC(=O)C3=CC(O)C12 (configuration not stated),inactive,
CC(=O)O[C@@H]1[C@H](O[C@@H]2O[C@H](CO)[C@@H](O)[C@H](O)[C@H]2O)[C@@H](O[C@@H]2O[C@@H](C)[C@H](O)[C@@H](O[C@@H]3O[C@H](CO)[C@@H](O)[C@H](O)[C@H]3O)[C@H]2O)[C@H](OC(=O)[C@]23CCC(C)(C)C[C@H]2C2=CCC4[C@@]5(C)C[C@H](O)[C@H](O[C@@H]6O[C@H](C(=O)O)[C@@H](O)[C@H](O)[C@H]6O)[C@@](C)(C(=O)O)C5CC[C@@]4(C)[C@]2(C)CC3)O[C@@H]1C (some centres not stated),,inactive [at 9.29 µM]
C=C[C@H]1[C@H](O[C@@H]2O[C@H](CO)[C@@H](O)[C@H](O)[C@H]2O)OC=C2C(=O)N3Cc4c([nH]c5ccccc5c4=O)[C@@H]3C[C@H]21,inactive,
COC(=O)C1=CO[C@@H](O[C@@H]2O[C@H](CO)[C@@H](O)[C@H](O)[C@H]2O)C2C1CC(O)C2C (some centres not stated),inactive,
CC(C)C1(O)NC(=O)C(CC2(O)c3ccccc3N3C(=O)C(C)(C)NC32)n2c1nc1ccccc1c2=O (configuration not stated),inactive,
